The campaign covered roughly 310,000 compounds. About 3,600 (1.2%) were called active.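 Rule for the calls: active = ratio plate-corrected score three or more library SD toward inhibition, starting fluorescence score within five deviations; inactive = the rest.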 Only a selection was taken, and actives are over-represented in it overall.
These compounds were tested against Anoctamin-1 (Mus musculus) (UniProt Q8BHY3) (assay: blockers of mouse ANO1 Ca-activated Cl channel – cell-based, HTS, primary screen (AID 588511;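 for normalized B-score (activity score, 25-100; higher = stronger inhibition): score derived from kinetic fluorescence span divided by baseline fluorescence per well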)). Details: HEK293 TMEM16A/YFP iodide influx fluorescence, ionomycin; at 10 µM.
Anoctamin-1 (Mus musculus), sequence (Q8BHY3 whole entry, looked up): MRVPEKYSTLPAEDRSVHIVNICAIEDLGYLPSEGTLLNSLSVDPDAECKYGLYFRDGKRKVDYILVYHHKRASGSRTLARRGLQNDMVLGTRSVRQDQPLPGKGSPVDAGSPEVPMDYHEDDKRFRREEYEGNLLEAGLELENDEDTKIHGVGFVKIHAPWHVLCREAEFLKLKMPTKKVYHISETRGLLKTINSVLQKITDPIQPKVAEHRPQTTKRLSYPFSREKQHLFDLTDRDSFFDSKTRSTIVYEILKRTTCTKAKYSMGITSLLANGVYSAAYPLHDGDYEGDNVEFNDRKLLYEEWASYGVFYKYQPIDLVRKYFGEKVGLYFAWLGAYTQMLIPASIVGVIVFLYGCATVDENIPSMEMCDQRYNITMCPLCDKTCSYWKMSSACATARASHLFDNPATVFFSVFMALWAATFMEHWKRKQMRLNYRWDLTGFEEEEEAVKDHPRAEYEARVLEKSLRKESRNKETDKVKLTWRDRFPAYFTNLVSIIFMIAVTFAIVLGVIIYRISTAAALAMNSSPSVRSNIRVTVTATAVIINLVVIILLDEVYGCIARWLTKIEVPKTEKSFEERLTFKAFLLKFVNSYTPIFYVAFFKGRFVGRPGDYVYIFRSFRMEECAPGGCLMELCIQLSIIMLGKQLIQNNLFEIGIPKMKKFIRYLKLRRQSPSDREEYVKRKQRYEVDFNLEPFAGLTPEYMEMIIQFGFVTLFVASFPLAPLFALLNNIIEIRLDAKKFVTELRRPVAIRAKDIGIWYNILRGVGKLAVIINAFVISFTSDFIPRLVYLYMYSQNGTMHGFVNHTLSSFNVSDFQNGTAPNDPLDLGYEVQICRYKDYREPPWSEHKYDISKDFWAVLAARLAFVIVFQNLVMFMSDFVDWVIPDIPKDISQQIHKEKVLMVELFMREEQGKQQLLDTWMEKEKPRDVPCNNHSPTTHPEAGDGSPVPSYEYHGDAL

**Q.** Which normalized B-score (activity score, 25-100; higher = stronger inhibition) does the source give for `COc1ccc(CCNc2cc(C)nc3c(-c4ccc(Cl)cc4)c(C)nn23)cc1OC` here?
**A.** inactive

**Q.** How did the normalized B-score (activity score, 25-100; higher = stronger inhibition) turn out when `CCOC(=O)N1CCN(C(=O)c2ccc(S(=O)(=O)Nc3cccc(C(F)(F)F)c3)cc2)CC1` was run?
**A.** inactive

**Q.** With `CC(=O)c1cccc(OCc2cc(C(=O)NC(C)Cc3cccnc3)no2)c1` (stereo not given) as the compound, how does the normalized B-score (activity score, 25-100; higher = stronger inhibition) read?
**A.** inactive

**Q.** With `Cc1[nH]n(-c2ccccc2)c(=O)c1/C=N/NC(=O)c1ccoc1C` as the compound, how does the normalized B-score (activity score, 25-100; higher = stronger inhibition) read?
**A.** inactive

**Q.** With `CCn1c(SCc2ccccc2)nc2c(c1=O)SCC2` as the compound, how does the normalized B-score (activity score, 25-100; higher = stronger inhibition) read?
**A.** inactive

**Q.** `O=C(COc1cc(Cl)c(Cl)cc1Cl)NC(=O)NC1CCCC1` was tested. Which normalized B-score (activity score, 25-100; higher = stronger inhibition) did it give?
**A.** inactive

**Q.** `CCc1ccc(NC(=O)C(=O)NNC(=O)c2cccs2)cc1` was tested. Which normalized B-score (activity score, 25-100; higher = stronger inhibition) did it give?
**A.** inactive

**Q.** With `C#CCOCCOCCOCCNc1nc(N2CCN(C(=O)CCCCCCCCCCNC(=O)Cn3cc(CCCCCN)nn3)CC2)nc(N2CCN(C(=O)CCCCCCCCCCNC(=O)[C@H](CO)n3cc(CCCSC)nn3)CC2)n1` as the compound, how does the normalized B-score (activity score, 25-100; higher = stronger inhibition) read?
**A.** inactive

**Q.** Which normalized B-score (activity score, 25-100; higher = stronger inhibition) does the source give for `CCOCCCNC(=O)c1cn(CC(C)C)c(=O)c2c1c1ccccc1n2C` here?
**A.** inactive

**Q.** For `Cc1ccc(C)n1-c1ccncc1`, which normalized B-score (activity score, 25-100; higher = stronger inhibition) is on record?
**A.** inactive

**Q.** How did the normalized B-score (activity score, 25-100; higher = stronger inhibition) turn out when `N#Cc1nc(N)nc(N(c2ccccc2)c2ccccc2)n1` was run?
**A.** 100 (active)

**Q.** Which normalized B-score (activity score, 25-100; higher = stronger inhibition) does the source give for `CCOc1ncccc1C(=O)N(C)CC(=O)Nc1ccc(F)cc1` here?
**A.** inactive

**Q.** `CCc1ccc(-c2nc(SCC(=O)NC3CCCC3)n[nH]2)cc1` was tested. Which normalized B-score (activity score, 25-100; higher = stronger inhibition) did it give?
**A.** 25 (active)

**Q.** With `Cc1cc(C)c(S(=O)(=O)c2ccc(F)cc2C)c(=O)[nH]1` as the compound, how does the normalized B-score (activity score, 25-100; higher = stronger inhibition) read?
**A.** inactive

**Q.** Which normalized B-score (activity score, 25-100; higher = stronger inhibition) does the source give for `C=C(C)Cn1c(C)cc(C)c(S(=O)(=O)c2ccccc2C)c1=O` here?
**A.** 100 (active)

**Q.** How did the normalized B-score (activity score, 25-100; higher = stronger inhibition) turn out when `Cc1ccc(S(=O)(=O)c2ccc(Oc3ccccc3)cc2)cc1` was run?
**A.** 100 (active)

**Q.** With `CCOC(=O)N1CCN(C(=O)c2ccc3nc4cc(Cl)ccc4c(=O)n3c2)CC1` as the compound, how does the normalized B-score (activity score, 25-100; higher = stronger inhibition) read?
**A.** inactive

**Q.** `CCN(CC)S(=O)(=O)c1ccc(NC(=O)c2cnc(C)cn2)cc1` was tested. Which normalized B-score (activity score, 25-100; higher = stronger inhibition) did it give?
**A.** inactive

**Q.** With `CN(CC(=O)NCCc1ccccc1)S(=O)(=O)c1cnc[nH]1` as the compound, how does the normalized B-score (activity score, 25-100; higher = stronger inhibition) read?
**A.** inactive

**Q.** With `COc1ccccc1Oc1ccc(S(=O)(=O)Nc2cccnc2)cc1` as the compound, how does the normalized B-score (activity score, 25-100; higher = stronger inhibition) read?
**A.** inactive

**Q.** How did the normalized B-score (activity score, 25-100; higher = stronger inhibition) turn out when `c1ccc2c(c1)C(=NC1CCCCC1)NC2=NC1CCCCC1` was run?
**A.** inactive

**Q.** Which normalized B-score (activity score, 25-100; higher = stronger inhibition) does the source give for `CCN(CC)CCCNC(=O)CCn1nc(-c2ccc(Cl)cc2)ccc1=O` here?
**A.** inactive

**Q.** With `NC(=O)c1oc2ccccc2c1NC(=O)Cc1ccccc1` as the compound, how does the normalized B-score (activity score, 25-100; higher = stronger inhibition) read?
**A.** inactive

**Q.** `CC1=NN(c2cccc(Cl)c2)C(=O)C12CC(C)=C(C)CS2` (stereo not given) was tested. Which normalized B-score (activity score, 25-100; higher = stronger inhibition) did it give?
**A.** 100 (active)

**Q.** `Cc1ccccc1OCC(=O)N(Cc1cccc(F)c1)C1CCS(=O)(=O)C1` (stereo not given) was tested. Which normalized B-score (activity score, 25-100; higher = stronger inhibition) did it give?
**A.** inactive

**Q.** For `O=C(O)Cc1csc(NC(=O)CSc2nnnn2-c2ccc(O)cc2)n1`, which normalized B-score (activity score, 25-100; higher = stronger inhibition) is on record?
**A.** inactive

**Q.** Which normalized B-score (activity score, 25-100; higher = stronger inhibition) does the source give for `OC(c1ccccc1)C(CN1CCOCC1)c1ccccc1` (stereo not given) here?
**A.** inactive

**Q.** With `COc1ccc(C(=O)CCC(=O)Nc2ccc(Cl)cc2)cc1` as the compound, how does the normalized B-score (activity score, 25-100; higher = stronger inhibition) read?
**A.** inactive

**Q.** Which normalized B-score (activity score, 25-100; higher = stronger inhibition) does the source give for `CS(=O)(=O)N(CC(=O)N1CCOCC1)c1cccc(Cl)c1Cl` here?
**A.** inactive

**Q.** `CC(C)C[C@H](NC(=O)C1CC(=O)N(c2ccc3c(c2)OCCO3)C1)C(=O)NC1CCCC1` (stereo not given in full) was tested. Which normalized B-score (activity score, 25-100; higher = stronger inhibition) did it give?
**A.** inactive

**Q.** `CCCOc1cccc(C(=O)NCCCNC(=O)c2cccnc2)c1` was tested. Which normalized B-score (activity score, 25-100; higher = stronger inhibition) did it give?
**A.** inactive

**Q.** Which normalized B-score (activity score, 25-100; higher = stronger inhibition) does the source give for `CCNC(=O)c1ccc(OCC(=O)Nc2ccc(F)cc2)c(OC)c1` here?
**A.** inactive

**Q.** How did the normalized B-score (activity score, 25-100; higher = stronger inhibition) turn out when `O=C(O)c1ccc(-n2nc(-c3ccccc3)c3ccccc3c2=O)cc1` was run?
**A.** inactive

**Q.** With `COc1ccc(NC(=O)CN(C)CC(=O)Nc2cccc(C(F)(F)F)c2)cc1` as the compound, how does the normalized B-score (activity score, 25-100; higher = stronger inhibition) read?
**A.** inactive

**Q.** With `Cc1ccc(NC(=O)C2CC(=O)N(c3ccc4c(c3)OCCO4)C2)cc1S(=O)(=O)N1CCCCCC1` (stereo not given) as the compound, how does the normalized B-score (activity score, 25-100; higher = stronger inhibition) read?
**A.** 25 (active)

**Q.** `CC1Cc2ccccc2N1C(=O)CSc1nnc(C2CC2)n1C` (stereo not given) was tested. Which normalized B-score (activity score, 25-100; higher = stronger inhibition) did it give?
**A.** inactive

**Q.** How did the normalized B-score (activity score, 25-100; higher = stronger inhibition) turn out when `COc1ccc(S(=O)(=O)NCCc2c[nH]c3ccccc23)cc1OC` was run?
**A.** inactive

**Q.** `C#CCOCCOCCOCCNc1nc(N2CCN(C(=O)CCCCCCCCCCNC(=O)[C@H]([C@@H](C)CC)n3cc(CCCCN=C(N)N)nn3)CC2)nc(N2CCN(C(=O)CCCCCCCCCCNC(=O)[C@H](CO)n3cc(CCCSC)nn3)CC2)n1` was tested. Which normalized B-score (activity score, 25-100; higher = stronger inhibition) did it give?
**A.** inactive

**Q.** How did the normalized B-score (activity score, 25-100; higher = stronger inhibition) turn out when `CCCn1nnnc1NCc1ccc(OC)cc1` was run?
**A.** inactive

**Q.** `COc1ccc(N(C)S(=O)(=O)c2ccc3c(c2)CC(C)N3C(=O)C2CC2)c(OC)c1` (stereo not given) was tested. Which normalized B-score (activity score, 25-100; higher = stronger inhibition) did it give?
**A.** inactive

**Q.** Which normalized B-score (activity score, 25-100; higher = stronger inhibition) does the source give for `Cc1oc2nc(SCC(=O)Nc3ccc(S(N)(=O)=O)cc3)nc(NC(=O)c3ccccc3)c2c1C` here?
**A.** inactive

**Q.** For `CCOc1ccc(-c2noc(CCC(=O)NC3CCCC3)n2)cc1OC`, which normalized B-score (activity score, 25-100; higher = stronger inhibition) is on record?
**A.** inactive

**Q.** Which normalized B-score (activity score, 25-100; higher = stronger inhibition) does the source give for `Cc1ccc(N2CC(C(=O)N3CCC4(CC3)CC(=O)c3ccccc3O4)CC2=O)cc1C` (stereo not given) here?
**A.** inactive

**Q.** With `CC(=O)Nc1ccc(OC(=O)COc2ccc(Br)cc2)cc1` as the compound, how does the normalized B-score (activity score, 25-100; higher = stronger inhibition) read?
**A.** inactive

**Q.** With `N#CC1=C(SCc2ccccc2)NC(=O)C(C#N)C12CCCC2` (stereo not given) as the compound, how does the normalized B-score (activity score, 25-100; higher = stronger inhibition) read?
**A.** 25 (active)

**Q.** Which normalized B-score (activity score, 25-100; higher = stronger inhibition) does the source give for `CC1=C/C(=N\OS(=O)(=O)c2ccccc2)C=CC1=O` here?
**A.** 25 (active)

**Q.** With `O=C(CCCN1C(=O)c2cccc3cccc(c23)C1=O)N1CCN(Cc2ccc3c(c2)OCO3)CC1` as the compound, how does the normalized B-score (activity score, 25-100; higher = stronger inhibition) read?
**A.** 100 (active)

**Q.** `O=C(NCCS(=O)(=O)c1ccc(Br)cc1)c1ccccc1Cl` was tested. Which normalized B-score (activity score, 25-100; higher = stronger inhibition) did it give?
**A.** inactive

**Q.** `O=C(O)c1ccc(NC(=O)C2CCCCC2)cc1` was tested. Which normalized B-score (activity score, 25-100; higher = stronger inhibition) did it give?
**A.** 100 (active)

**Q.** With `CCc1cccc(NC(=O)COC(=O)C2CCN(c3ccc(C(F)(F)F)cn3)CC2)c1` as the compound, how does the normalized B-score (activity score, 25-100; higher = stronger inhibition) read?
**A.** inactive
